Compounds without any hit were thinned out: in the full panel of roughly 83,000, 20% have a hit.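 Cell lines were cultured in 96-well plates, exposed to a single compound concentration, and assessed for percent growth 48 hours later.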
Assays:
Assay in all cases: NCI-60 one-dose screen, 48 h (100 = growth as untreated, 0 = no growth, -100 = all killed)
Conditions in all cases: 10 µM unless noted; active means growth percent below 10; inactive means the rest
NCI-H23 lung = tested on: NCI-H23 lung
NCI-H322M lung = tested on: NCI-H322M lung
NCI-H460 lung = tested on: NCI-H460 lung
HOP-92 NSCLC = tested on: HOP-92 NSCLC
NCI-H522 lung = tested on: NCI-H522 lung
A549/ATCC NSCLC = tested on: A549/ATCC NSCLC
786-0 renal = tested on: 786-0 renal
DU-145 prostate = tested on: DU-145 prostate
K-562 leukemia = tested on: K-562 leukemia
MALME-3M melanoma = tested on: MALME-3M melanoma
MDA-MB-231 breast = tested on: MDA-MB-231 breast
RXF 393 renal = tested on: RXF 393 renal
SF-268 CNS = tested on: SF-268 CNS
SF-295 CNS = tested on: SF-295 CNS
SF-539 CNS = tested on: SF-539 CNS
UACC-257 melanoma = tested on: UACC-257 melanoma
M14 melanoma = tested on: M14 melanoma
HCT-15 colon = tested on: HCT-15 colon
COLO 205 colon = tested on: COLO 205 colon

Measured: growth

O=C(Cn1cc(COc2ncnc3c2cnn3-c2ccccc2)nn1)Nc1cccc2ccccc12
inactive: NCI-H23 lung 89% | NCI-H322M lung 93.2% | NCI-H460 lung 93.7% | HOP-92 NSCLC 82.3% | NCI-H522 lung 81.1% | A549/ATCC NSCLC 92.3% | 786-0 renal 103% | DU-145 prostate 97.9% | K-562 leukemia 94.6% | MALME-3M melanoma 93.6% | MDA-MB-231 breast 95% | RXF 393 renal 94.8% | SF-268 CNS 92.6% | SF-295 CNS 99.4% | SF-539 CNS 90% | UACC-257 melanoma 95.9% | M14 melanoma 105% | HCT-15 colon 96.9%

CCCCC1COc2cccc3c2N1C=C/C3=C\C(=O)N(C)c1ccccc1 (centres undefined)
inactive: NCI-H23 lung 26.6% | NCI-H322M lung 89.2% | NCI-H460 lung 64% | HOP-92 NSCLC 48.4% | NCI-H522 lung 55.6% | A549/ATCC NSCLC 71.6% | 786-0 renal 79.3% | COLO 205 colon 72.9% | DU-145 prostate 82.9% | K-562 leukemia 26.2% | MALME-3M melanoma 59.9% | MDA-MB-231 breast 62.9% | RXF 393 renal 89.6% | SF-268 CNS 70.4% | SF-295 CNS 52.2% | SF-539 CNS 84% | UACC-257 melanoma 53% | M14 melanoma 65.1% | HCT-15 colon 86.3%

COc1ccccc1N1C(=N)S/C(=C\c2ccc(OCc3ccccc3F)cc2)C1=O
inactive: NCI-H23 lung 79.8% | NCI-H322M lung 81.6% | NCI-H460 lung 77.4% | HOP-92 NSCLC 81.1% | NCI-H522 lung 65.7% | A549/ATCC NSCLC 80.3% | 786-0 renal 87.9% | COLO 205 colon 112% | DU-145 prostate 102% | K-562 leukemia 62.2% | MALME-3M melanoma 118% | MDA-MB-231 breast 51.4% | RXF 393 renal 65.8% | SF-268 CNS 82% | SF-295 CNS 95.1% | SF-539 CNS 106% | UACC-257 melanoma 90.9% | M14 melanoma 70.7% | HCT-15 colon 81.3%

O=C1c2cc(I)ccc2Oc2cc([N+](=O)[O-])ccc2N1c1ccc(Cl)cc1F
inactive: NCI-H23 lung 87.7% | NCI-H322M lung 93.4% | NCI-H460 lung 90.4% | HOP-92 NSCLC 88.3% | NCI-H522 lung 65.7% | A549/ATCC NSCLC 78.2% | 786-0 renal 98% | COLO 205 colon 106% | DU-145 prostate 97.9% | K-562 leukemia 49.4% | MALME-3M melanoma 84.9% | MDA-MB-231 breast 78.4% | RXF 393 renal 99% | SF-268 CNS 79.1% | SF-295 CNS 92% | SF-539 CNS 92.8% | UACC-257 melanoma 94.1% | M14 melanoma 97.7% | HCT-15 colon 57.4%

Cc1cc2c(c(C)c1Cl)C(=O)/C(=C/c1cccc([N+](=O)[O-])c1)O2
inactive: NCI-H23 lung 90.3% | NCI-H322M lung 98.7% | NCI-H460 lung 101% | HOP-92 NSCLC 114% | NCI-H522 lung 80.6% | A549/ATCC NSCLC 89.6% | 786-0 renal 101% | COLO 205 colon 123% | DU-145 prostate 104% | K-562 leukemia 99.9% | MALME-3M melanoma 97.1% | MDA-MB-231 breast 92.7% | RXF 393 renal 107% | SF-268 CNS 100% | SF-295 CNS 95.1% | SF-539 CNS 95% | UACC-257 melanoma 88.2% | M14 melanoma 98.9% | HCT-15 colon 99.7%

CC(=O)c1ccc(Nc2nc(NCCO)nc(Nc3ccc(Cl)cc3)n2)cc1
inactive: NCI-H23 lung 99.1% | NCI-H322M lung 97.1% | NCI-H460 lung 93.6% | HOP-92 NSCLC 86.4% | NCI-H522 lung 81.2% | A549/ATCC NSCLC 85.6% | 786-0 renal 104% | DU-145 prostate 94.8% | K-562 leukemia 78% | MALME-3M melanoma 93.5% | MDA-MB-231 breast 82.5% | RXF 393 renal 67.2% | SF-268 CNS 91.9% | SF-295 CNS 97.8% | SF-539 CNS 87.2% | UACC-257 melanoma 88.4% | M14 melanoma 114% | HCT-15 colon 73.9%

COc1cc(/C=C/C(=O)c2ccc(Cl)cc2)cc(CN2CCCCC2)c1O
inactive: NCI-H23 lung 92.6% | NCI-H322M lung 91.6% | NCI-H460 lung 94.3% | HOP-92 NSCLC 75.5% | NCI-H522 lung 77.2% | A549/ATCC NSCLC 94.6% | 786-0 renal 91.6% | DU-145 prostate 103% | K-562 leukemia 70.4% | MALME-3M melanoma 82.2% | MDA-MB-231 breast 83.2% | RXF 393 renal 97.6% | SF-268 CNS 91.1% | SF-295 CNS 97.9% | SF-539 CNS 92.1% | UACC-257 melanoma 92.3% | M14 melanoma 91.4% | HCT-15 colon 69.8%

O=C(NC1C(O)OC(CO)C(O)C1O)NS(=O)(=O)c1ccc(Cl)cc1 (centres undefined)
inactive: NCI-H23 lung 104% | NCI-H322M lung 99.5% | NCI-H460 lung 104% | HOP-92 NSCLC 101% | NCI-H522 lung 100% | A549/ATCC NSCLC 109% | 786-0 renal 104% | COLO 205 colon 114% | DU-145 prostate 108% | K-562 leukemia 108% | MALME-3M melanoma 104% | MDA-MB-231 breast 103% | RXF 393 renal 115% | SF-268 CNS 98.7% | SF-295 CNS 103% | SF-539 CNS 101% | UACC-257 melanoma 104% | M14 melanoma 102% | HCT-15 colon 102%

— PubChem BioAssay (NCI)
